PubChem BioAssay
Activity calls are given as the source filed them.

Experiments:
[1] = small molecules captured by biotinylated probe aFSTL3 – biochemical, small-molecule microarray, fluorescence 635/667, stem cell growth factor project, primary screen (AID 1064); details: higher = more signal;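 also: measures binding of the biotinylated anti-FSTL3 antibody to printed compounds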
[2] = binders from COS7 lysate, DM2A8 probe, primary screen, torsin A project, cell lysate, small-molecule microarray, fluorescence 635/667 (AID 1065); details: higher = more signal, COS7 lysate expressing mutant human TOR1A
[3] = small molecules captured by biotinylated probe aFGF2 – biochemical, small-molecule microarray, fluorescence 635/667, stem cell growth factor project, primary screen (AID 1067); details: higher = more signal;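 also: measures binding of biotinylated aFGF2 protein to printed compounds on slides; z-score merges feature fluorescence and signal-to-noise across triplicate slides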
[4] = small molecules captured by biotinylated probe aFGF10 – biochemical, small-molecule microarray, fluorescence 635/667, stem cell growth factor project, primary screen (AID 1071); details: higher = more signal;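 also: score merges 667 nm spot intensity and signal to noise from triplicate slides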
[5] = biological target: Neurogenic locus notch homolog protein 2 (Homo sapiens) (UniProt Q04721); experiment: small molecules binding Notch2 protein – biochemical, small-molecule microarray, 635 nm fluorescence, stem cell growth factors, primary screen (AID 1073); details: higher = more signal
[6] = biological target: Pro-neuregulin-1, membrane-bound isoform (Homo sapiens) (UniProt Q02297); experiment: small molecules binding neuregulin-1 protein – biochemical, small-molecule microarray, fluorescence 635/667, psychiatric disease protein project, primary screen (AID 1075); details: NRG1 binding, 635 nm fluorescence, higher = more signal;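 also: score combines 667 nm spot fluorescence with signal to noise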
[7] = test system: Neuregulin-1 EGF-like domain; experiment: small molecules binding NRG1 EGF domain – biochemical, small-molecule microarray, 635 nm fluorescence, primary screen (AID 1081); details: higher = more signal;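 also: binding of the protein to compounds printed on small-molecule microarray slides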
[8] = FRG1 expression reporter modulators in myotubes – cell-based, C2C12 myotubes, firefly/Renilla luciferase, luminescence, FRG1 inhibition for FSHD, primary screen (AID 1084); details: FRG1 promoter luciferase, higher = more signal, called active from +8 up or from −8 down
[9] = small molecules captured by biotinylated probe aFST – biochemical, small-molecule microarray, fluorescence 635/667, stem cell growth factor project, primary screen (AID 1086); details: higher = more signal;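 also: score merges 667 nm fluorescence with signal-to-noise of each printed compound spot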
[10] = binders of probe aHhip on microarray, primary screen, stem cell growth factor project, biochemical, small-molecule microarray, fluorescence 635/667 (AID 1087); details: higher = more signal;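 also: score merges spot fluorescence at 667nm with spot signal to noise ratio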
[11] = test system: PRMT1 (protein arginine N-methyltransferase 1); experiment: small molecules binding arginine methyltransferase PRMT1 – biochemical, small-molecule microarray, 635 nm fluorescence, primary screen (AID 1088); details: higher = more signal;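 also: binding of Prmt1 protein to compounds spotted on small-molecule microarray slides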
[12] = growth effects on S. cerevisiae YJM789 – YJM789 clinical isolate, OD600, 24 h, basal, primary screen (AID 1089); details: higher = more signal, called active from +8 up or from −8 down;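 also: growth of clinical yeast isolate S. cerevisiae YJM 789 seeded 1000 cells per well; test concentration not given here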
[13] = S. pombe growth modifiers, basal conditions – strain 972, OD600, 24 h, no modulator, primary screen (AID 1090);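 also: basal condition with compound alone and no growth modifier present; test concentration not given here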; details: S. pombe 972 growth, higher = more signal, called active from +8 up or from −8 down
[14] = budding yeast growth modifiers under rapamycin – strain BY4716, OD600, 96 h, primary screen (AID 1091); also: test concentration not given here; details: S. cerevisiae BY4716 + rapamycin, higher = more signal, called active from +8 up or from −8 down
[15] = biological target: Torsin-1A-interacting protein 2 (Homo sapiens) (UniProt Q8NFQ8); experiment: small molecules binding lysate-expressed LULL1 – cell lysate, human LULL1 lysate, 635/667 nm fluorescence, primary screen (AID 1092); details: small-molecule microarray, hLULL1 lysate binding, 635 nm fluorescence; higher = more signal;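 also: probe is lysate of COS7 cells overexpressing human LULL1; score merges per-feature 667 nm fluorescence with signal-to-noise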
[16] = optical density change of DRC41 E. coli – strain DRC41, OD650, 24 h, E. coli filamentation project, primary screen (AID 1093);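 also: MC1000 strain lacking acrAB efflux and sulA so SOS filamentation is blocked; test concentration not given here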; details: E. coli DRC41 growth, higher = more signal, called active from +8 up or from −8 down
[17] = probe aLefty2 binding to arrayed compounds – biochemical, biotinylated probe, 635/667 nm fluorescence, primary screen (AID 1094); details: small-molecule microarray, higher = more signal;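 also: score merges spot fluorescence near 667 nm with spot signal-to-noise ratio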
[18] = test system: Noggin (protein binding on small-molecule microarray); experiment: small molecules binding Noggin protein – biochemical, 635/667 nm fluorescence, primary screen (AID 1095); details: 635 nm fluorescence, higher = more signal;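 also: score merges 667 nm feature fluorescence with signal to noise over triplicate slides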
[19] = biological target: Neurogenic locus notch homolog protein 3 (Homo sapiens) (UniProt Q9UM47); experiment: small molecules binding NOTCH3 protein – biochemical, 635/667 nm fluorescence, primary screen (AID 1096); details: small-molecule microarray, 635 nm fluorescence, higher = more signal
[20] = probe aEGFR binding to arrayed compounds – biochemical, biotinylated probe, 635/667 nm fluorescence, primary screen (AID 1097); details: small-molecule microarray, higher = more signal;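 also: probe is a biotinylated anti-EGFR antibody binding compounds printed on slides; score combines fluorescence near 667 nm and signal to noise of each spot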

Sequence of Pro-neuregulin-1, membrane-bound isoform (Homo sapiens) (Q02297 whole entry, looked up, the tested form may be a part, canonical isoform): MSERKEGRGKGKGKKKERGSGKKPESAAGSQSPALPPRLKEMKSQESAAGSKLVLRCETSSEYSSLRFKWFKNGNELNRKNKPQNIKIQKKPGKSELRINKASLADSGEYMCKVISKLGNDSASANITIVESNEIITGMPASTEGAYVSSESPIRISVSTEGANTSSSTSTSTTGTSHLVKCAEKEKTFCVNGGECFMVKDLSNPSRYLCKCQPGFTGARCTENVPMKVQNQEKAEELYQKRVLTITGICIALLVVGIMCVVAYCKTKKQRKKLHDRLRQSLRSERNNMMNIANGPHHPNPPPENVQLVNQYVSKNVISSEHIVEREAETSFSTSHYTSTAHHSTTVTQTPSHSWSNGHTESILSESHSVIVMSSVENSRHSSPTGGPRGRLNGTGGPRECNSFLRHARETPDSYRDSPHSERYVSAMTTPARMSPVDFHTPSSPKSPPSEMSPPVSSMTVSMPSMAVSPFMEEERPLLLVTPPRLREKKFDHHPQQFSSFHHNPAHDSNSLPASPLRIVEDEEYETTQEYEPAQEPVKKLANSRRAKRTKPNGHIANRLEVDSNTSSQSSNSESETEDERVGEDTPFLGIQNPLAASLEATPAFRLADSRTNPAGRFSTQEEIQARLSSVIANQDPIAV
Sequence of Torsin-1A-interacting protein 2 (Homo sapiens) (Q8NFQ8 whole entry, looked up): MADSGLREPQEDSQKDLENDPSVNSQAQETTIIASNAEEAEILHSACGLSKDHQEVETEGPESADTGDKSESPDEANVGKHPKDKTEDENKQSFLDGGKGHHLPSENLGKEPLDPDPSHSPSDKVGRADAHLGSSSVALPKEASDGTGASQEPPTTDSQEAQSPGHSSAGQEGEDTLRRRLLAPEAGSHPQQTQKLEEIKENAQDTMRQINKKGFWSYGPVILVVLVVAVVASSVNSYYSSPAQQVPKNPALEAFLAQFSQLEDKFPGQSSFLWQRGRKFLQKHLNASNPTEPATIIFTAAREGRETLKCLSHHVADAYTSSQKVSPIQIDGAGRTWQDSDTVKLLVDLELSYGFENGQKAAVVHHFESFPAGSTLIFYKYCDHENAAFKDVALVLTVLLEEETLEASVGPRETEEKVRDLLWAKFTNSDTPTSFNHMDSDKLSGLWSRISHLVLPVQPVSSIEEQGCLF
Sequence of Neurogenic locus notch homolog protein 3 (Homo sapiens) (Q9UM47 whole entry, looked up): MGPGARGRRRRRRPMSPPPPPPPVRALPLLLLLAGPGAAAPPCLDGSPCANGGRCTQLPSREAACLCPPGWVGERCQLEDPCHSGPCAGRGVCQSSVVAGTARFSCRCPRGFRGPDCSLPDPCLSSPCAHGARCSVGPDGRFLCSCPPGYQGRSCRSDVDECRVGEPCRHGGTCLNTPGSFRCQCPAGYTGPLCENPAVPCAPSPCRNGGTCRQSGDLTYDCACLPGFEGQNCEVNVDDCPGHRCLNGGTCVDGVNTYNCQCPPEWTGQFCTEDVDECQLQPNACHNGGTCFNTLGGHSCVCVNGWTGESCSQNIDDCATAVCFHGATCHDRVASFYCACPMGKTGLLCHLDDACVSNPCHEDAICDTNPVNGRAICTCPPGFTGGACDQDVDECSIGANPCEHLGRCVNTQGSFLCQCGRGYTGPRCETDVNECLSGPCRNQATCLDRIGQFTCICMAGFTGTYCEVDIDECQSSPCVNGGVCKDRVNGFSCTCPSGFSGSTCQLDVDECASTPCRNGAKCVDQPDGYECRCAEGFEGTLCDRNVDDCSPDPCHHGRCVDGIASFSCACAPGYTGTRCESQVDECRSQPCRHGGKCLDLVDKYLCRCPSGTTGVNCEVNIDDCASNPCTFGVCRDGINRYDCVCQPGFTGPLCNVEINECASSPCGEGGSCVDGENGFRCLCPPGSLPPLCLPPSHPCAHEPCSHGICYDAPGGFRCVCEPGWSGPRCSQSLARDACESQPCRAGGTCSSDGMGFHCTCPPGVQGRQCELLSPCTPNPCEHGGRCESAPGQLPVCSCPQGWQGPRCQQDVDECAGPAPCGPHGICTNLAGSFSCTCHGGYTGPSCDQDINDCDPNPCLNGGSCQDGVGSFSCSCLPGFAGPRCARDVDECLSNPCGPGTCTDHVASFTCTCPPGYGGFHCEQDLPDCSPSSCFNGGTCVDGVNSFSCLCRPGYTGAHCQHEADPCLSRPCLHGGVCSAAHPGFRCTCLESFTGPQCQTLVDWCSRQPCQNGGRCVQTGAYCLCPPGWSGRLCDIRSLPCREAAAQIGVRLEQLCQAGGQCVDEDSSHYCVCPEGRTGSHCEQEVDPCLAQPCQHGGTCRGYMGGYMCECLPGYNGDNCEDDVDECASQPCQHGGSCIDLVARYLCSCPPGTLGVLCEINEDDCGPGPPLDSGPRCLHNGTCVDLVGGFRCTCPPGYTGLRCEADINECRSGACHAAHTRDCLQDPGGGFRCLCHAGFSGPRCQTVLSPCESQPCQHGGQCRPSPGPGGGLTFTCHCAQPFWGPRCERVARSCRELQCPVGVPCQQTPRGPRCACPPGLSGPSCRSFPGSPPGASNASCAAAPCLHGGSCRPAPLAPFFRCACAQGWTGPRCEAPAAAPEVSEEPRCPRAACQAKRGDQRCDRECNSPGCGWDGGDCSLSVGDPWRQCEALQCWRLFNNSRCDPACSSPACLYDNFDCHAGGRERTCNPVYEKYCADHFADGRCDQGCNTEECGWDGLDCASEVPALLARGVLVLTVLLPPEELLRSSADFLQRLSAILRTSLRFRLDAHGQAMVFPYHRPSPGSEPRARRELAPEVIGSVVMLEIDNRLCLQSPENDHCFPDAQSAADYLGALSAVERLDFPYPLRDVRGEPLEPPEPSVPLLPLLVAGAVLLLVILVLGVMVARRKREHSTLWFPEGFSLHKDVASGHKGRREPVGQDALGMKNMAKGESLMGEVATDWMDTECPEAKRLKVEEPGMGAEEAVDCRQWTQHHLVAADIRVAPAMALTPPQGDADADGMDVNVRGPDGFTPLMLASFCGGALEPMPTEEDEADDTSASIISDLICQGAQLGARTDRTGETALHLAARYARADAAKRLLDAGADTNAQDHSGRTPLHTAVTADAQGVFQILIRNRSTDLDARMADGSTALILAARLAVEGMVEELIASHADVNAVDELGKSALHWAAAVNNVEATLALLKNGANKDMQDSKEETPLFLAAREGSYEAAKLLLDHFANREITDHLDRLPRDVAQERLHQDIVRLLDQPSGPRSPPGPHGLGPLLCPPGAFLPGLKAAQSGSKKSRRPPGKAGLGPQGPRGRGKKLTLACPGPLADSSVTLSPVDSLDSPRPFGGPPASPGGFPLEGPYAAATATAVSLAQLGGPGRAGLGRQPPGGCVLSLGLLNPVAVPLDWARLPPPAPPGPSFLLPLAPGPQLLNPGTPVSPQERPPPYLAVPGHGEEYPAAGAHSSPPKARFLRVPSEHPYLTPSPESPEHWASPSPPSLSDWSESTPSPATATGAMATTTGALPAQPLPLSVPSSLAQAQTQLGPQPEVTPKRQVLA

| Compound | composite z-score [1] | composite z-score [2] | composite z-score [3] | composite z-score [4] | composite z-score [5] | composite z-score [6] | composite z-score [7] | z-score [8] | composite z-score [9] | composite z-score [10] | composite z-score [11] | z-score [12] | z-score [13] | z-score [14] | composite z-score [15] | z-score [16] | composite z-score [17] | composite z-score [18] | composite z-score [19] | composite z-score [20] |
| --- | --- | --- | --- | --- | --- | --- | --- | --- | --- | --- | --- | --- | --- | --- | --- | --- | --- | --- | --- | --- |
| COC(=O)[C@]1(Cc2ccccc2CN=[N+]=[N-])N=C(c2ccc(OCCCO)cc2)O[C@@H]1c1ccccc1N=[N+]=[N-] | 0.0455 | 0.157 | -0.0465 | -0.223 | -0.206 | 0.829 | 1.18 | 3.39 (inactive) | 0.163 | -0.266 | 0.907 | -0.267 (inactive) | -1.58 (inactive) | 36.1 (active) | 1.22 | 1.08 (inactive) | 0.0269 | 0.398 | -0.122 | -0.297 |
| COc1ccc(C(O)C2C=CC3C(=O)N(c4ccccc4)C(=O)C3N2Nc2ccccc2F)c2ccccc12 (stereo not given) | 1.24 | 1.08 | 0.433 | 1.14 | 1.72 | 1.79 | 1.23 | 1.25 (inactive) | 1.89 | -0.233 | 1.55 | -0.466 (inactive) | -0.0101 (inactive) | 0.257 (inactive) | 3.33 | -0.0841 (inactive) | 0.582 | 0.117 | 1.05 | 0.697 |
| CO[C@H]1O[C@H](CO)[C@@H](OC(=O)Nc2cccc(F)c2)[C@H](OC(=O)c2cc3ccccc3[nH]2)[C@H]1OC(=O)c1cc2ccccc2[nH]1 | -0.277 | -0.108 | -0.0355 | 0.463 | -0.0665 | 1.33 | 0.24 | -1.46 (inactive) | -0.238 | -0.0726 | 0.669 | -2 (inactive) | 0.201 (inactive) | 0.296 (inactive) | 0.338 | -0.178 (inactive) | -0.15 | 0.696 | 0.0453 | -0.1 |
| CC[C@@H](O[Si](C#C[Si](C(C)C)(C(C)C)C(C)C)(C(C)C)C(C)C)c1cn([C@H](C)c2ccccc2)nn1 | -0.51 | 0.488 | -0.0797 | 0.663 | 0.728 | 0.284 | 0.739 | -0.0777 (inactive) | 0.129 | 0.115 | 0.991 | 0.685 (inactive) | 0.0803 (inactive) | 0.529 (inactive) | 0.382 | 0.612 (inactive) | -0.148 | 0.391 | 0.785 | -0.0332 |
| CCCCN1CC=CC23O[C@@H]4C=CCCOC(=O)C4[C@H]2C(=O)N(CCO)[C@@H]3C1=O (stereo not given in full) | 0.18 | -0.881 | -0.276 | 1.02 | -1.29 | -0.944 | -0.397 | -0.183 (inactive) | -1.01 | 0.176 | -0.0141 | -0.207 (inactive) | -0.492 (inactive) | -0.19 (inactive) | -0.248 | 1.5 (inactive) | -0.182 | 0.132 | -0.414 | -0.167 |
| O=C1N(Cc2ccccc2)c2ccccc2C[C@@]12N=C(c1ccc(OCCCO)cc1)O[C@H]2c1ccccc1 | -0.0448 | 0.0182 | -0.0129 | 0.311 | 0.18 | 0.909 | 1.14 | -2.64 (inactive) | -0.238 | -0.0925 | 1.55 | -0.789 (inactive) | -2.61 (inactive) | 3.55 (inactive) | 3.03 | -0.788 (inactive) | 0.0686 | 0.591 | 1 | -0.178 |
| CN1C(=O)C2C=CC(C(O)COCc3ccccc3)N(Nc3ccc([N+](=O)[O-])cc3[N+](=O)[O-])C2C1=O (stereo not given) | 0.0982 | -0.0795 | 0.0952 | 0.475 | 0.172 | 0.0948 | 0.752 | 1.16 (inactive) | 0.329 | -0.167 | 0.332 | 0.629 (inactive) | -1.58 (inactive) | 0.308 (inactive) | 1.78 | -0.278 (inactive) | 0.229 | -0.39 | -0.282 | -0.146 |
| COC(=O)[C@H]1N=C(c2ccc(OCCCO)cc2)O[C@H]1c1ccccc1N=[N+]=[N-] | 1.6 | 0.707 | 0.184 | 0.48 | 1.01 | 0.544 | 1.21 | 4.9 (inactive) | 1.04 | -0.0994 | 1.08 | -0.651 (inactive) | -4.13 (inactive) | -1.09 (inactive) | 2.73 | 0.112 (inactive) | 0.588 | 0.0025 | -0.0392 | 0.131 |
| C=CC[C@]1(C(N)=O)N=C(c2ccc(OCCCO)cc2)O[C@H]1c1ccccc1N=[N+]=[N-] | 0.951 | -0.385 | 0.087 | 0.672 | 0.737 | 1.8 | 1.06 | 2.63 (inactive) | 1.69 | -0.306 | 1.37 | 0.344 (inactive) | -1.3 (inactive) | 0.673 (inactive) | 3.33 | 1.94 (inactive) | 0.239 | 0.301 | 0.923 | 0.0049 |
